The campaign covered roughly 310,000 compounds. About 14,000 (4.5%) showed an effect of 50% or more. The effect is printed as a negative number. Shown is part of a subset that was picked to be rich in strong results.
Target: human ether-à-go-go-related gene (hERG) potassium channel (human, UniProt Q12809)
Assay: primary screen, population patch clamp on CHO cells stably expressing hERG; higher = less effect of the substance
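Note: peak tail current of the secondary pulse compared with the same well before compound.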

Sequence of human ether-à-go-go-related gene (hERG) potassium channel (Q12809 whole entry, looked up): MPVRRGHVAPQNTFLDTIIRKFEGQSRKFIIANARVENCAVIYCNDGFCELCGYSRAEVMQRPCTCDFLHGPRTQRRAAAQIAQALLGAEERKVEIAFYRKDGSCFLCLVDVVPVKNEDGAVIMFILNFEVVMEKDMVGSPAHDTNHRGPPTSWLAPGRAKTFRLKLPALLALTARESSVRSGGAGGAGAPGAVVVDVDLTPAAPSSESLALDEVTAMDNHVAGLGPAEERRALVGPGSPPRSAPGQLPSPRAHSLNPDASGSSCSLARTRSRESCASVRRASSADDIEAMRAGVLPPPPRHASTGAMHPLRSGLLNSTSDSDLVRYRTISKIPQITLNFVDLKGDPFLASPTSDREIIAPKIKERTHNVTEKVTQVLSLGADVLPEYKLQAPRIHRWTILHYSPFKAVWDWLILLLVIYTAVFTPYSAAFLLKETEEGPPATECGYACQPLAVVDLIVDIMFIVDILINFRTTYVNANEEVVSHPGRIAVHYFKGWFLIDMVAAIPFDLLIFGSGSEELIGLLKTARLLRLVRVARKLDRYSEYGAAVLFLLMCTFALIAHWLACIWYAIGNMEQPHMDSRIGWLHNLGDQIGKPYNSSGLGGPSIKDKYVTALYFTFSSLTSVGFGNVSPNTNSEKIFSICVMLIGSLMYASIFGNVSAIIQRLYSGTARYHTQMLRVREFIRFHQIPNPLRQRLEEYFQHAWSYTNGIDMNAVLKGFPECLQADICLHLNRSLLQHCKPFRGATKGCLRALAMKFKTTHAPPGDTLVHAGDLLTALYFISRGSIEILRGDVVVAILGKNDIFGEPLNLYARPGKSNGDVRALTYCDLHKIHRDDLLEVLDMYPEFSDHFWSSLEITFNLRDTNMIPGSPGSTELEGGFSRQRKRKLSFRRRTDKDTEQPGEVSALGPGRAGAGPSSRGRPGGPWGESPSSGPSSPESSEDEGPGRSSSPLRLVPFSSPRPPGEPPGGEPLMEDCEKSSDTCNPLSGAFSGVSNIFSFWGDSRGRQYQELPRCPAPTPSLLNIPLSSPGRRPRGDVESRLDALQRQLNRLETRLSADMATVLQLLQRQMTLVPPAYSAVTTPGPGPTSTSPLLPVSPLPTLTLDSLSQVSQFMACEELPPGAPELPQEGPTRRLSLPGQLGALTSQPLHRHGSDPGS

| Compound | hERG current change (%, negative = inhibition) at 10uM [%] |
| --- | --- |
| CCOc1ccc(C(=O)NC(=S)Nc2ncccc2C)cc1[N+](=O)[O-] | -67.6 |
| CCN(CC)Cc1cc(C(C)=O)ccc1OCC(C)C | -31.5 |
| O=C1C(Cc2ccc3[nH]ccc3c2)NC(=S)N1c1ccccc1 (stereo not shown) | 7.61 |
| CCCn1c2ccccc2c2cnn(CC(=O)NCCCOC)c(=O)c21 | -1.43 |
| CCOc1ccccc1NC1=CC(=O)CC(c2ccccc2)C1 (stereo not shown) | -16.9 |
| CC(C)c1ccc(/C=C2\SC(=S)N(CCC(=O)NCCCn3ccnc3)C2=O)cc1 | -17.3 |
| O=C(NCC1CCCO1)c1ccc(COc2ccc(F)cc2)o1 (stereo not shown) | -5.59 |
| O=C(c1ccc([N+](=O)[O-])cc1)N1CCC(Cc2ccccc2)CC1 | -73.4 |
| Cl.Clc1ccc(OCCCCN2CCc3ccccc3C2)cc1 | -68.1 |
| O=C(NC1CCCCC1)N1CCCC(c2nc(-c3cccs3)no2)C1 (stereo not shown) | -10.5 |
| CC(=O)N1CCN(C(=O)c2cc(=O)c3ccccc3o2)CC1 | 26.2 |
| O=S(=O)(c1ccc(Cl)cc1)N1CCN(C2CCCCCC2)CC1 | -17.3 |
| CCc1ccc(NC(=O)CN2CCC(C(=O)c3ccc(OC)cc3)CC2)cc1 | -62.8 |
| CCN(CC)S(=O)(=O)c1ccc(C)c(NC(=S)NNC(=O)C2CC2)c1 | 11.1 |
| CCOC(=O)c1cc(-c2ccccc2)n(CCC(=O)NC(C)CC)c1C (stereo not shown) | -12.5 |
| COc1ccc(NC(=O)CN(C)C(=O)c2ccc(NC3CC3)c([N+](=O)[O-])c2)cc1 | -72.8 |
| CCOc1ccc(/C=N/NC(=O)c2csc(C)c2C)c(OCC)c1 | 6.43 |
| Cc1ncc(CN2CCCC(C(=O)Nc3ccc(-c4ccco4)cc3)C2)n1C (stereo not shown) | -59.6 |
| O=C(CSc1nnc(-c2ccco2)n1CC1CCCO1)NC1CCCC1 (stereo not shown) | -4.75 |
| CC(=O)c1cccc(CN2CCC(n3nccc3NC(=O)CCOc3ccccc3)CC2)c1 | -3.2 |
| Cc1cnc(C(=O)NC2CC(C)(C)Cc3c2cnn3-c2cccc(F)c2)cn1 (stereo not shown) | -33.5 |
| Cc1nn(-c2ccccc2)c(C)c1NC(=O)COc1ccc([N+](=O)[O-])cc1 | -69.4 |
| CCOC(=O)c1ccc(NCc2ccncc2)cc1 | -1.66 |
| N#Cc1nc(-c2ccccc2Cl)oc1N1CCN(C(=O)c2ccco2)CC1 | -9.47 |

| Compound | hERG current change (%, negative = inhibition) at 10uM [%] |
| --- | --- |
| COc1ccc(CNC(=O)C(=O)NCC2OCCN2S(=O)(=O)c2cccs2)cc1 (stereo not shown) | -4.34 |
| O=C1CC[C@H](O)CCN1[C@H](CSc1ccc(Br)cc1)Cc1ccccc1 | -24.3 |
| O=C1CCN(Cc2ccccc2)CCN1[C@H](CSc1ccccc1)Cc1ccccc1 | -72.1 |
| O=C(CSc1ccsc1[N+](=O)[O-])NCCc1ccccc1 | 2.6 |
| Cc1ccc2c(c1)c1c3n2CCN(CC#N)C3CCC1 (stereo not shown) | 2.24 |
| CC(C)CCNC(=O)CN(Cc1ccc2c(c1)OCO2)C(=O)CCC(=O)Nc1ccccn1 | -70.7 |
| CCOC(=O)N1CCN(Cc2ccc(OCC(O)CN3CCCCC3)cc2)CC1 (stereo not shown) | 15.7 |
| CN1CCN(C(c2cccs2)c2nnnn2Cc2ccc(F)cc2)CC1.Cl (stereo not shown) | -13.1 |
| COC(=O)Cc1csc(Nc2ccc(Cl)cc2)n1 | 7.01 |
| Cc1cc(C)c2nc(N(CCN(C)C)C(=O)c3ccc(S(=O)(=O)N(C)CC4CCCO4)cc3)sc2c1.Cl (stereo not shown) | -43.6 |
| Cl.O=[N+]([O-])c1ccccc1OCCCN1CCc2ccccc2C1 | -49.7 |
| CCOC(=O)N1CCN(C(=O)C2CCN(S(=O)(=O)c3ccc(Cl)cc3)CC2)CC1 | -48.7 |
| CSCCC(NC(=O)c1ccccc1Br)C(=O)NNC(=O)c1csc(N2CCOCC2)n1 (stereo not shown) | -33.5 |
| O=C(O)C(=O)O.O=C(c1cccs1)N1CCN(C2CCCCC2)CC1 | -32.4 |
| COc1ccccc1OCC(O)Cn1nc(C)cc1C (stereo not shown) | 9.76 |
| CC(C)CCC(CCN1CCCC1)c1ccc2c(c1)OCO2.O=C(O)C(=O)O (stereo not shown) | -78.1 |
| Cc1ccc(S(=O)(=O)N2CCC(C(=O)OCC(=O)N3CCC(C)CC3)CC2)cc1C | 7.85 |
| O=C(Oc1coc(CSc2ncccn2)cc1=O)c1ccccc1[N+](=O)[O-] | 14.4 |
| CCC(C)(C)n1nnnc1C(c1cc(OC)ccc1OC)N1CCC(C(N)=O)CC1 (stereo not shown) | -1.9 |
| COc1ccc(Nc2nc(N)c([N+](=O)[O-])c(N3CCN(C)CC3)n2)cc1 | -26.6 |
| NC(=O)CSc1nnc(-c2ccccn2)n1Cc1ccco1 | 4.36 |
| O=C(O)c1ccc(CS(=O)(=O)c2c(Cl)cccc2Cl)o1 | 19 |
| Cc1ccc(S(=O)(=O)N/N=C/c2ccccc2O)cc1 | 12.9 |
| Cc1ccc(NC(=O)Cn2ncc3c([nH]c4ccccc43)c2=O)cc1Cl | 21.4 |

| Compound | hERG current change (%, negative = inhibition) at 10uM [%] |
| --- | --- |
| O=C(O)C(=O)O.OC(COC(c1ccc(F)cc1)c1ccc(F)cc1)CN1CCCC1 (stereo not shown) | -70.6 |
| O=C(COc1ccc(-n2cnnn2)cc1)Nc1ccc(F)c(F)c1F | 5.48 |
| COc1ccc(N2CCN(C(=O)c3ccc(C)c(NC(=O)c4ccco4)c3)CC2)cc1 | -74.8 |
| O=C(c1ccc(Cn2cnnn2)cc1)N1CCCC(Nc2ccc(F)cc2)C1 (stereo not shown) | -0.196 |
| O=C(CCc1ccc(S(=O)(=O)N2CCOCC2)cc1)N1CCc2ccccc2C1 | -14.5 |
| Cc1cc(Br)ccc1NC(=S)N1CCOCC1 | 12.5 |
| O=C(CN1CCN(C/C=C/c2ccccc2)CC1)NCc1ccc(Cl)cc1 | -78 |
| COc1cc(CN2CCC(CCC(=O)NC3CC3)CC2)cc(Cl)c1OC | -55.4 |
| CCOC(=O)C1(Cc2ccccc2C(F)(F)F)CCN(CCCn2cccn2)CC1 | -82.1 |
| O=C(c1cc(-c2ccc(Cl)cc2)n(-c2ccc(Cl)cc2)n1)N1CCOCC1 | -80.8 |
| Cc1ccc(NC(=O)c2ccc(-n3cncn3)c([N+](=O)[O-])c2)cc1F | -18.1 |
| Cc1cc(C)nc(NC2=NCC(=O)N2c2ccccc2Br)n1 | 8.96 |
| Cn1c(N)c(C(=O)COC(=O)CSc2ccc(Cl)cc2)c(=O)n(C)c1=O | -61.2 |
| c1ccc(-c2nc3ccccc3nc2N2CCOCC2)cc1 | -54.7 |
| O=C1CN(C(=O)c2ccc(Br)o2)C(c2ccccc2)c2cc(Br)ccc2N1 (stereo not shown) | -23.6 |
| CN(CC(=O)NCCN1CCN(Cc2ccccc2)CC1)S(=O)(=O)c1cccc2nsnc12 | -25.4 |
| CCCCN(C(=O)c1ccc2c(c1)OCO2)c1c(N)n(CCCC)c(=O)[nH]c1=O | 25.7 |
| COc1ccccc1OCC(O)CN1CCN(CC(=O)Nc2c(C)cccc2C)CC1 (stereo not shown) | -18.6 |
| NC(=S)NNc1c(F)c(F)c(F)c(F)c1F | 28.9 |
| O=C(CCNS(=O)(=O)c1ccccc1C(F)(F)F)NCC(c1ccco1)N1CCCCC1 (stereo not shown) | 0.519 |
| COc1cc(C(=O)N/N=C(\C)Cc2ccccc2)cc(OC)c1OC | 9.1 |
| c1ccc(Sc2ncccn2)nc1 | 12.2 |
| CCn1c(O)c(N=NC(=O)CNC(=O)/C=C/c2ccco2)c2ccccc21 | 0.357 |
| C=CCNCCCOc1ccc(Cl)cc1C(C)(C)C.O=C(O)C(=O)O | -60.8 |

| Compound | hERG current change (%, negative = inhibition) at 10uM [%] |
| --- | --- |
| COCc1ccc(C(=O)N(C)CC2CCCN(CCc3ccc(Cl)cc3)C2)o1 (stereo not shown) | -78.9 |
| CCOC(=O)C1=C(COC(=O)c2ccc(C)s2)NC(=O)NC1C (stereo not shown) | -5.32 |
| CC1(C)C(=O)OC(c2ccc([N+](=O)[O-])cc2)C(C)(C)C1=O (stereo not shown) | 18.4 |
| COc1ccc(OCC(=O)N2CCN(CC3CC4C=CC3C4)CC2)cc1 (stereo not shown) | -26.6 |
| CCOc1cc(C2C(C(=O)OC)=CN(C3CCCC3)C=C2C(=O)OC)cc(Br)c1O | -1.51 |
| CCCN1C(=O)c2ccccc2NC1c1ccc(Cl)cc1 (stereo not shown) | -7.23 |
| Cc1ccc(C)c(SCC(=O)Nc2cccnc2Cl)c1 | 0.545 |
| CCOC(=O)N1CCN(C(=O)c2ccc3c(=O)n(Cc4ccc(Cl)cc4)c(=S)[nH]c3c2)CC1 | 4.36 |
| O=C(COc1ccc(Br)cc1)Nc1ccc(CN2CCOCC2)cc1 | -40.6 |
| COc1ccc(C2CC(=O)C=C(NCc3ccc4c(c3)OCO4)C2)cc1 (stereo not shown) | -73.1 |
| O=[N+]([O-])c1nn(-c2ccccc2)[n+]([O-])c1N1CCN(c2ccccc2)CC1 | -0.32 |
| Cn1cc(CN2CCC(n3nccc3NC(=O)c3ccccc3Cl)CC2)c2ccccc21 | -68.6 |
| COc1cccc(OC)c1C(=O)Nc1ccccc1C(=O)N1CCOCC1 | 5.4 |
| O=C(NCCc1nnc2ccc(NCc3ccccc3Cl)nn12)c1ccccc1 | 10.4 |
| COc1ccc(C/C(C)=N/NC(=O)c2ccncc2)cc1 | -7.41 |
| CCOC(=O)N1CCN(C2CC(=O)N(c3ccc(C)cc3)C2=O)CC1 (stereo not shown) | 1.62 |
| Cc1noc(C)c1COC(=O)c1ccc(N(C)C)cc1 | -9.83 |
| COc1cc(COCC(O)CN2CCN(Cc3ccc4c(c3)OCO4)CC2)cc(OC)c1OC.Cl (stereo not shown) | -0.319 |
| O=C(Nc1nccs1)C1CCCN1/C=C/C(=O)C(F)(F)F (stereo not shown) | 13.9 |
| COc1ccc(NC(=O)C2CCN(S(=O)(=O)c3c(C)noc3/C=C/N(C)C)CC2)cc1 | -15.3 |
| c1ccc(-c2nc(CSc3n[nH]c(-c4cccs4)n3)cs2)cc1 | -15.1 |
| CCOc1cc(CN2CCN(C(=O)Cc3ccccc3)CC2)ccc1OC.O=C(O)C(=O)O | -37.6 |

From PMC4336329 (PLoS ONE, 2015)
